Measured values published in PubChem BioAssay AID1220 (Sanford-Burnham Center for Chemical Genomics, 2008).
In all, about 190,000 compounds went through this assay and about 1,300 (0.68%) were called active. Rule as the data show it: active = inhibition above about 50%; inactive = the rest. Only a selection was taken, and actives are over-represented in it overall.

biological target: Mannose-6-phosphate isomerase (Homo sapiens) (UniProt P34949); test: MPI inhibition at elevated mannose 6-phosphate – biochemical, fluorescence intensity, high mannose 6-phosphate, primary screen (AID 1220); settings: recombinant PMI enzyme, coupled fluorescence intensity; at 20 µM; stronger effect = higher value
Sequence (P34949 whole entry, looked up): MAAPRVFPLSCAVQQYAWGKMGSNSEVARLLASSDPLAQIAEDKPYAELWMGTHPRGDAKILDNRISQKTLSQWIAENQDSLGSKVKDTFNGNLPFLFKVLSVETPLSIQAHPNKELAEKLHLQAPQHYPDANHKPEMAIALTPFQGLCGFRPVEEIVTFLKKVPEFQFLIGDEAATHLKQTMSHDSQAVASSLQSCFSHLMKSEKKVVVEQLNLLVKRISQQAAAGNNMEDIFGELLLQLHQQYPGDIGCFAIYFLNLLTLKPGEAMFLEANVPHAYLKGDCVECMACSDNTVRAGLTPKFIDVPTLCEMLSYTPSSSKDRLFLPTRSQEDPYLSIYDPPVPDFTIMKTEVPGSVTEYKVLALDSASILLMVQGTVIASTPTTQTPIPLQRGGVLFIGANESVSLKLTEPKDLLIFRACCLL

SMILES	inhibition
Cc1ccc(S(=O)(=O)/N=C2\C(=O)c3ccccc3C([O-])=C2n2cc[n+](CCC(C)C)c2)cc1	50.4% (active)
CC(C)c1ccc(C2CC(=O)N3CN(C)CSC3=C2C#N)cc1 (configuration not stated)	28.9% (inactive)
Cc1ccc(CN(Cc2cc3cc4c(cc3[nH]c2=O)OCCO4)Cc2nnnn2Cc2ccco2)cc1	17.2% (inactive)
COc1ccc(-n2c(C)c3c(OC)cccc(=O)c3c2C)cc1	46.4% (inactive)
C=CCn1c(SCC)nc2sc3c(c2c1=O)CCc1ccccc1-3	5.8% (inactive)
NC(=O)NC(=O)CC1S/C(=N/N=C2\CSC(=O)N2)NC1=O (configuration not stated)	50.5% (active)
COc1ccc(N2CCN(C(=O)c3cccc(F)c3)CC2)c([N+](=O)[O-])c1	11.8% (inactive)
COc1ccc(CC(=O)NCc2n[nH]c(=S)n2-c2ccccc2)cc1	-0.6% (inactive)
S=C(NCc1ccc2c(c1)OCO2)Nc1ccc2nsnc2c1	53.7% (active)
COc1ccc(CC(NC(C)=O)C(=O)NC2CCN(S(=O)(=O)c3ccccc3)CC2)cc1OC (configuration not stated)	4.4% (inactive)
COCCNC(=O)Cn1nc(C(F)(F)F)cc1C	21.9% (inactive)
Fc1ccc(Nc2cccc3nccnc23)cc1	26.2% (inactive)
CCN1CCN(C(=O)c2ccccc2NS(=O)(=O)c2ccc(Cl)cc2)CC1	-3.6% (inactive)
N#CC1=C2SCN(Cc3ccccc3)CN2C(=O)CC1c1ccc2c(c1)OCO2 (configuration not stated)	47.4% (inactive)
CCc1ccccc1OCCCCCNCCO	1.5% (inactive)
Cc1ccc(/C=N\NC(=O)C2COc3cc4ccccc4cc3O2)o1 (configuration not stated)	0.7% (inactive)
COc1ccc(CC(=O)Nc2cccc(SC)c2)cc1	1.7% (inactive)
Cc1ccc2nc(SCC(=O)Nc3cccc(S(=O)(=O)N(C)C)c3)[nH]c2c1	10.5% (inactive)
CCn1c(COc2ccccc2)nnc1SCC(=O)Nc1cc(C)ccc1OC	8.3% (inactive)
CCOC(=O)C1(Cc2ccc(Cl)cc2)CCN(CCCn2cccn2)CC1	3.5% (inactive)
CCOc1cc(-c2noc(CCCC(N)=O)n2)cc(Br)c1OC	15.3% (inactive)
C=CCSc1nc(-c2ccc3c(c2)OCO3)cc(C(F)(F)F)c1C#N	11.5% (inactive)
CC1CC(C)CN(CCCNC(=O)c2csc3c2CCCC3)C1 (configuration not stated)	8.3% (inactive)

SMILES	inhibition
COC(=O)c1ccc(CSc2cc(C)c3cc(C)cc(C)c3n2)o1	-4.5% (inactive)
O=C(c1ccccc1[N+](=O)[O-])N1CCCN(C(=O)c2ccccc2[N+](=O)[O-])CC1	-6.8% (inactive)
CCCc1ccc(-c2cc(N)n[nH]2)cc1	-0.8% (inactive)
COCCn1c(N)c(S(=O)(=O)c2cccs2)c2nc3ccccc3nc21	4.3% (inactive)
Nc1c(S(=O)(=O)c2ccccc2)c2nc3ccccc3nc2n1C1CC1	0.4% (inactive)
O=C(NCc1ccco1)c1ccc(CN2CCOCC2)cc1	-9.5% (inactive)
COCCNC(=O)c1c(N)n(-c2ccccc2)c2nc3ccccc3nc12	55.1% (active)
CCCCn1c2nc3ccccc3nc2c2c(=O)n(CCC)cnc21	7.3% (inactive)
Cn1c(=O)c2cc(S(=O)(=O)NC(C(=O)Nc3cccc(F)c3)c3ccccc3)ccc2n(C)c1=O (configuration not stated)	1.9% (inactive)
COc1ccccc1NCCC(=O)OCC(=O)Nc1ccc(Cl)cn1	50.3% (active)
O=C(O)CCCC(=O)Nc1ccccc1C(=O)N1CCOCC1	-1.4% (inactive)
CC(=O)Nc1ccc(S(=O)(=O)Nc2c(C)n(C)n(-c3ccccc3)c2=O)cc1	4.8% (inactive)
Cc1ccc(/C=C/C(=O)NCc2cccs2)cc1	-6.3% (inactive)
OC1(c2cccs2)CN(c2ccccc2)C2=[N+]1CCCC2 (configuration not stated)	-12% (inactive)
COc1cccc(CN2CCN(C(=O)Nc3ccc([N+](=O)[O-])cc3)CC2)c1	10.7% (inactive)
CC1CN(C)C(C)C/C1=N\Oc1ccc([N+](=O)[O-])cc1 (configuration not stated)	-6.4% (inactive)
O=C(CN1C2CCCC1CC(NC(=O)c1ccccc1)C2)Nc1nccs1 (configuration not stated)	-12.4% (inactive)
O=S(=O)(c1ccccc1)N1CCN=C1SCc1ccc(Cl)cc1	51.5% (active)
Cc1noc(C)c1S(=O)(=O)Nc1ccc(C(=O)NCCc2ccccc2)cc1	3.4% (inactive)
CCCCn1c(NC(=O)c2ccccc2)nc2ccccc21	-3.6% (inactive)
O=C(COC(=O)c1ccncc1)Nc1cc(Cl)c(Cl)cc1Cl	3.3% (inactive)
Cc1cc(C(F)F)n2nc(C(=O)Nc3ccccc3Br)nc2n1	-3.5% (inactive)
COC(=O)/C=C1/N/C(=N\c2nc(C)cc(C)n2)N(c2cccc(C)c2)C1=O	50.4% (active)

SMILES	inhibition
O=c1cc(CO)oc(C(Nc2cccc(C(F)(F)F)c2)c2ccccn2)c1O (configuration not stated)	43.6% (inactive)
COc1ccc(C(=O)NCc2nnc(SCC(=O)Nc3cccc(F)c3)o2)cc1	-10.6% (inactive)
CCOC(=O)C1(CCc2ccccc2)CCN(Cc2ccc(OC)cc2)CC1	3.3% (inactive)
CCCCn1c2nc3ccccc3nc2c2c(=O)n(CCC(C)C)cnc21	-12.9% (inactive)
NC(=O)c1ccc(Oc2cccc3cccnc23)c([N+](=O)[O-])c1	50.2% (active)
COc1cccc(/C=N/NC(=O)C(=O)N/N=C/c2cccc(OC)c2O)c1O	-27.8% (inactive)
CCCC1C2CN(C(C)=O)CC=C2C(C#N)=C(N)C1(C#N)C#N (configuration not stated)	-10.2% (inactive)
CN1CCN(CC(C)(C)NS(=O)(=O)c2ccc(Cl)cc2)CC1	3.4% (inactive)
O=C(NCc1ccccc1)NC(O)C(Cl)(Cl)Cl (configuration not stated)	0.1% (inactive)
Cc1ccc(OCCN(C)C(=O)CC2C(=O)NCCN2CC(C)(C)C)cc1 (configuration not stated)	41.2% (inactive)
C=CCn1c(O)c(C(CC)=NCCN2CCOCC2)c(=O)[nH]c1=O	-15.4% (inactive)
O=C(CCN1CCCCC1)c1ccc2c(c1)OCCO2	43% (inactive)
COc1ccc(OC)c(NS(=O)(=O)c2cc(OC)ccc2OC)c1	2.8% (inactive)
Cn1nnnc1NCc1ccc(Cl)cc1	-7.1% (inactive)
CCOC(=O)N1CCC(N(CCN(C)C)C(=S)Nc2cccc(Cl)c2)CC1	10.6% (inactive)
CCCCCC(=O)NC(CC(=O)OC)c1ccc2c(c1)OCO2 (configuration not stated)	2.2% (inactive)
O=C(NCc1ccncc1)C1=NN(c2ccccc2)C(=O)CC1	-91.4% (inactive)
CCCCN1C(=O)/C(=C/C=C2\Oc3ccccc3N2CC)SC1=S	19.9% (inactive)
COC1=C(Nc2ccccc2)C(=O)c2ccccc2C1=O	4.1% (inactive)
Cc1ncc(S(=O)(=O)c2ccccc2)c(-c2ccccc2)n1	-4.6% (inactive)
Cc1ccc(OCC(=O)N/N=C\c2cn(C)c3ccccc23)c([N+](=O)[O-])c1	14% (inactive)
